Pf growth 96h: P. falciparum growth inhibition at 96 hour, primary screen for plastid delayed-death inhibitors | hit rate 6.9% among 320,000 | P. falciparum luciferase reporter growth, 96 h | Potency, µM (highest dose often 28.7 µM), hits mostly inhibitors
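Two parasite generations (96 h, 37 C, 5% CO2) of compound exposure in infected erythrocytes (0.05% parasitemia, 2% hematocrit). Luciferase-reporter P. falciparum; decreased luminescence indicates inhibited growth, aimed at apicoplast-acting delayed death.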
Pf growth 48h: inhibits P. falciparum growth in the first generation, 48 h | P. falciparum luciferase growth in erythrocytes, 48 h | AID 504832 | Potency, µM (top dose mostly 28.7 µM), most hits filed as inhibitors | hit rate 5.9% among 310,000
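Compounds are pin-transferred into medium, infected erythrocytes (2% hematocrit, 0.1% parasitemia final) are added, and plates sit one parasite generation at 37 C in 5% CO2. Detection reagent is then added and luminescence measured.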
AmpC no deterg: blocks E. coli AmpC beta-lactamase in detergent-free assay. P00811. AmpC nitrocefin hydrolysis, absorbance 480 nm, 0.0001% Triton. Potency, µM (highest dose often 57.1 µM), actives largely listed as inhibitors. hit rate 0.52% among 330,000; also: nearly all actives have a fitted effect of over 20% in size
Target sequence (P00811 whole entry, looked up): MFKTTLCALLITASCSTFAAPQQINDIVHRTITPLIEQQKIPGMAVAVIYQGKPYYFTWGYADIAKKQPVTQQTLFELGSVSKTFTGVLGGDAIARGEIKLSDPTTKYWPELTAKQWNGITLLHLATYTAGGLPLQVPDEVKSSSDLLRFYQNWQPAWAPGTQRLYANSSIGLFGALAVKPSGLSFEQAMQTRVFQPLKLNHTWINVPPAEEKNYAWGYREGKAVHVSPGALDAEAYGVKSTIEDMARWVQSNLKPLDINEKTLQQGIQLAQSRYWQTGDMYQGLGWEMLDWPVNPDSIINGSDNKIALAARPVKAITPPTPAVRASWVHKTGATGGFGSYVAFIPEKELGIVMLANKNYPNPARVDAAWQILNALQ
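20 mM phosphate pH 7.0 + 0.01% (detergent screen) or 0.0001% Triton X-100; 5.3 nM AmpC reagent; cpd preinc 15 min RT; nitrocefin (800 uM stock) to start; A480 q20 s × 4 min; Activity was normalised to no-enzyme and no-compound control wells.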
Sm TGR block: S. mansoni TGR enzyme inhibition. hit rate 3% among 360,000. AID 485364. Q962Y6. purified TGR, DTNB reduction, TNB absorbance 405 nm. Potency, µM (doses to about 114 µM), most hits filed as inhibitors; also: nearly all actives have a fitted effect of over 60% in size
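TGR 20 nM + NADPH 100 uM (dispensed conc.), cpd preinc 15 min RT; start with NADPH (500 uM addition) then DTNB (15 mM addition). Kinetic TNB absorbance, 405 nm filter. Four-parameter Hill fit across titration.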
SARS PLP yeast: SARS-CoV PLP inhibition in yeast; hit rate 0.19% among 330,000; AID 485353; S. cerevisiae expressing SARS-CoV PLpro, growth rescue; Potency, µM (top dose mostly 32.9 µM), usual class: activators; calls by dose curve; also: nearly all actives have a fitted effect of over 55% in size
AmpC detergent: AmpC beta-lactamase inhibition with detergent present | P00811 | AmpC hydrolysis of nitrocefin, absorbance 480 nm, 0.01% Triton | Potency, µM (highest dose often 114 µM), hits mostly inhibitors | hit rate 0.041% among 370,000 | AID 485294; also: nearly all actives have a fitted effect of over 25% in size
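AmpC (5.3 nM in the dispensed reagent) in 20 mM phosphate pH 7.0 with 0.01% (detergent screen) or 0.0001% Triton X-100 was preincubated with compounds for 15 min at room temperature. Nitrocefin was then added from an 800 uM solution, and hydrolysis was followed at 480 nm.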
Each line names hits and unclear results; the compound was inactive in the other large screens. Rows were chosen to be rich in hits. Some 12% of all compounds tested hit in one or more screens of this group. Unless noted, calls follow the shape of the dose curve; as a rule, active = well fitted curve in the direction sought with a large enough effect; inconclusive = small, poorly fitted or top-dose-only effect, or another doubt; inactive = no such curve, though single readings can be large; an effect the other way counts as inactive or inconclusive.

COc1ccc(C(Nc2ccccn2)c2c(NC(=O)c3ccco3)sc(C)c2C)cc1OC (stereo not drawn)	Pf growth 96h 5.22µM, Pf growth 48h inconclusive, Sm TGR block inconclusive, AmpC detergent inconclusive
CCOc1cccc2cc(C(=O)NCCC3=CCCCC3)c(=O)oc12	none
COc1ccc(CNS(=O)(=O)c2ccc(-c3ccc(=O)[nH]n3)s2)cc1OC	Pf growth 96h inconclusive
O=C1C=C(O)c2cccc(O)c2C1=O	Pf growth 96h inconclusive, Sm TGR block inconclusive
N#Cc1cc2c(=O)n3ccccc3nc2n(Cc2ccco2)c1=NC(=O)c1ccco1	Pf growth 96h 12µM, Pf growth 48h inconclusive
O=C(NCc1cccnc1)c1ccc2c(c1)OCO2	Pf growth 96h 9.3µM
Cc1ccc(NC(=O)c2ccc(-n3cccn3)c([N+](=O)[O-])c2)cc1	Pf growth 96h inconclusive, Sm TGR block inconclusive
CCCCCCCCC(=O)Nc1cc(C)ccc1OC	Pf growth 96h inconclusive, Pf growth 48h 10µM, AmpC detergent inconclusive
COc1cccc(CN2C(=O)CN(C3CCCCC3)C(=O)C2c2ccc(OC)c(OC)c2)c1 (stereo not drawn)	none (no result: Pf growth 96h, Pf growth 48h, AmpC no deterg, SARS PLP yeast)
CC(=O)c1c(C)oc2ccc(N(C(=O)Oc3ccccc3)S(=O)(=O)c3ccc(Cl)cc3)cc12	none (no result: Pf growth 96h, Pf growth 48h, AmpC no deterg, SARS PLP yeast)
N=c1n(CCN2CCCCC2)c2ccccc2n1CC(=O)c1ccc(Cl)c(Cl)c1	Pf growth 96h 2.62µM, Pf growth 48h 1.47µM
CC1CCCN(C2(O)C(=O)Nc3ccc(Cl)cc32)C1 (stereo not drawn)	Pf growth 96h inconclusive
O=C(Cc1ccc2c(c1)OCO2)NN=Cc1ccc([N+](=O)[O-])o1	none (no result: Pf growth 96h, Pf growth 48h, Sm TGR block, AmpC detergent)
COc1ccc(C2/C=C\CN(S(=O)(=O)c3ccc(C)cc3)CC(=O)N2Cc2ccc(F)cc2)cc1 (stereo not drawn)	Pf growth 96h inconclusive, Pf growth 48h inconclusive
O=C(CC1C(=O)NCCN1Cc1ccc(-c2ccccc2)cc1)NCc1ccccc1 (stereo not drawn)	Pf growth 96h 6.57µM, Sm TGR block inconclusive
COc1ccc(-n2ncc3c(NCCCOC(C)C)ncnc32)cc1	none (no result: Pf growth 96h, Pf growth 48h, AmpC no deterg, SARS PLP yeast)
COc1cccc2c(=O)c(C/C=C(/C)Cl)c(C)[nH]c12	Pf growth 48h 0.738µM (no result: Pf growth 96h)
Cc1ccccc1C(=O)NC(=S)Nc1ccccc1[N+](=O)[O-]	Pf growth 96h inconclusive
O=C(NCc1ccc(Cl)cc1)c1noc2c1CCCCC2	Pf growth 96h 9.3µM
COc1ccc(C2C(C(=O)Nc3cccnc3)=C(C)Nc3nc(-c4cccs4)nn32)cc1OC (stereo not drawn)	AmpC detergent inconclusive
CCN(C(=O)c1ccc2c(Cl)c3c(nc2c1)CCC3)c1ccc(C)c(C)c1	Pf growth 96h 10µM, Pf growth 48h inconclusive
Cc1ccc(OCCC(=O)OCC(=O)NC(=O)NC2CCCC2)cc1	AmpC no deterg 35.5µM
CC(C)C(=O)Nc1cccc(NC(=S)NC(=O)c2cccs2)c1	Sm TGR block inconclusive, AmpC detergent inconclusive
Oc1ccc(-c2cnns2)c(O)c1	Pf growth 96h 12µM, Pf growth 48h 10µM, Sm TGR block 79µM
Cc1cc(C)n(CC(=O)N2c3ccccc3Sc3ccc(C(F)(F)F)cc32)n1	Pf growth 96h inconclusive, Pf growth 48h 10µM
CCN(CC)CCN(Cc1cc2cc(C)cc(C)c2[nH]c1=O)C(=S)NCc1ccco1	Pf growth 48h inconclusive
COc1ccc2cc3cc(C(=O)NCc4ccccn4)oc3nc2c1	Pf growth 48h 6.6µM
COc1ccc2nc(SCC(=O)Nc3ccc(S(=O)(=O)N4CCCC4)cc3)c(C#N)cc2c1	Pf growth 96h inconclusive, Pf growth 48h 3.3µM, AmpC detergent inconclusive
CCc1ccc(S(=O)(=O)c2cn(C)c3cc(N4CCC(C)CC4)c(F)cc3c2=O)cc1	none (no result: Pf growth 96h, Pf growth 48h, AmpC no deterg, SARS PLP yeast)
CCc1cc(C(=O)Nc2cnn(Cc3ccccc3C)c2)no1	none (no result: Pf growth 96h, Pf growth 48h, AmpC no deterg, SARS PLP yeast)
CC(C)CN(C(=O)/C=C/c1nc2ccccc2s1)C1CCS(=O)(=O)C1 (stereo not drawn)	Pf growth 96h 7.38µM, Pf growth 48h inconclusive

High-throughput results (PubChem BioAssay)
